# Experimental data taken from PubChem BioAssay (Tox21).
# Records with an inconclusive call do not appear. Entries that show only a call come without a potency. The source made the active and inactive calls. Calls follow the shape of the dose curve; as a rule, active = well fitted cell-killing curve with a large enough effect in the repeat runs; inconclusive = weak or mixed curves; inactive = no such curve, though single readings can be large or run the other way. Positions of bridges follow the written chain, without caps; N, C: chain ends. Non-standard residues stand in square brackets, D forms with d. Residues, ends and D or L forms follow the SMILES beside them. hArg = N=C(N)NCCCC[C@H](N)C(=O)O; Mpa = O=C(O)CCS
# Assay: qHTS assay for identifying genotoxic compounds that show differential cytotoxicity against isogenic chicken DT40 cell lines with known DNA damage response pathways - Rad54/Ku70 mutant cell line (AID 743015); also: nearly all actives have a fitted effect of over 60% in size
# Conditions: DT40 Rad54/Ku70 mutant viability, CellTiter-Glo, 40 h; series mostly up to 66.8 µM
# Text: National Center for Advancing Translational Sciences [NCATS]
# NIH Chemical Genomics Center [NCGC]
# U.S. Environmental Protection Agency [EPA]
# National Institutes of Environmental Health Sciences [NIEHS]
# National Toxicology Program [NTP]
# U.S. Food and Drug Administration [FDA]
# DNA repair pathways play a critical role in cellular homeostasis by repairing DNA damage induced by endogenous processes and xenobiotics. Isogenic chicken DT40 cell lines deficient in different DNA repair pathways can be used to identify genotoxic compounds and aid in characterizing the nature of the DNA damage induced. Two DNA repair-deficient cell lines with disrupted genes, Rad54/Ku70 or Rev3, were used to screen the Tox21 10K compound library. Possible genotoxicity was based on the presence of a significant increase in cytotoxicity in one or more of the DNA repair-deficient cell lines compared to that observed in the parental DNA repair-proficient cell line. CellTiter Glo viability assay (Promega, Madison, WI) was used to measure cell viability in these cells after compound treatment. This assay includes the data from the Rad54/Ku70 mutant cell line.
# Tox21 Assay Protocol Summary:
# 300 DT40 mutant cells in 5 uL/well were dispensed into white, solid-bottom 1536-well plates using a Multidrop Combi (ThermoFisher Scientific, Waltham, MA) dispenser. After the assay plates were incubated at 37 C/5% CO2 for approximately 0.5 hour, 23 nL of compounds dissolved in DMSO, positive controls or DMSO only was transferred into the assay plate by a pintool work station (Kalypsys, San Diego, CA). The assay plates were incubated at 37 C/5% CO2 for 40 hours. After 5 uL per well of CellTiter-Glo reagent was added into each well of the assay plates, the plates were incubated for 30 min at room temperature and the luminescence intensity of the plates was measured using a ViewLux (PerkinElmer, Shelton, CT) plate reader.
# Potency is read from the fitted curve at half-maximal effect.
row,Compound,Potency
1,Cc1ccc(C)c([N+](=O)[O-])c1,inactive
2,CC(C)(CO)C(O)C(=O)NCCCO (stereo not given),inactive
3,CC(=O)C(C)O (stereo not given),inactive
4,O=C(Cl)c1ccccc1[N+](=O)[O-],inactive
5,CC(C)[C@H]1CC[C@H](C)C[C@@H]1O,inactive
6,CO/N=C(/C(=O)N[C@@H]1C(=O)N2C(C(=O)[O-])=C(C[n+]3ccn4ncccc43)CS[C@H]12)c1nsc(N)n1,inactive
7,c1ccc(B(c2ccccc2)c2ccccc2)cc1,inactive
8,CC(N)CCCC(C)(C)O (stereo not given),inactive
9,CN(C)CCOC(=O)C(c1ccccc1)C1(O)CCCC1 (stereo not given),inactive
10,O=C(CN1CCNCC1)NC1CCCCC1,inactive
11,CC(C)OC(=O)OCOP(=O)(CO[C@H](C)Cn1cnc2c(N)ncnc21)OCOC(=O)OC(C)C,inactive
12,CCC(=O)CC,inactive
13,CCc1occc(=O)c1O,inactive
14,c1ccc2c(CC3=NCCN3)cccc2c1,inactive
15,C=Cc1ccc(C(C)(C)C)cc1,inactive
16,COC(C)(OC)OC,inactive
17,CCCC(=O)Nc1ccc(OCC(O)CNC(C)C)c(C(C)=O)c1 (stereo not given),inactive
18,C[C@]12CCC(=O)C=C1CC[C@H]1[C@@H]3CC[C@](O)(C(=O)CO)[C@@]3(C)C[C@H](O)[C@@]12F,21.1 µM (active)
19,CCCCCCCCCOC(=O)CCCCC(=O)OCCCCCCC,inactive
20,O=Cc1cc2ccccc2o1,inactive

row,Compound,Potency
1,CCCCCCCCCOC(=O)c1ccccc1C(=O)OCCCCCCCCC,inactive
2,C/C=C(\C)C(C)=O,inactive
3,CCOC(=O)CC1(C)OCC(C)O1 (stereo not given),inactive
4,OCC1CCC(CO)CC1 (stereo not given),inactive
5,Cc1c(N)cccc1Cl,inactive
6,C=CCCCCCCCC,inactive
7,O=C(NCN1CCOCC1)c1cnccn1,inactive
8,C=CC/C=C/C,inactive
9,O=C1CCCCO1,inactive
10,CNCCS(=O)(=O)O,inactive
11,CN(C)CCCO[C@@H]1[C@H]2OC(C)(C)O[C@H]2O[C@@H]1C(O)CO (stereo not given in full),inactive
12,CSc1cnccn1,inactive
13,CC(=O)c1cc(C)oc1C,inactive
14,CCCCCCC1(C)CCC(=O)O1 (stereo not given),inactive
15,CCC(C)OC(C)CC (stereo not given),inactive
16,CC(C)c1ccc(C=O)cc1,inactive
17,NC(=O)[C@@H]1CSSCCC(=O)N[C@@H](CCCCN=C(N)N)C(=O)NCC(=O)N[C@@H](CC(=O)O)C(=O)N[C@@H](Cc2c[nH]c3ccccc23)C(=O)N2CCC[C@H]2C(=O)N1 ([Mpa][hArg]GDWPC-NH2; disulfide 1-7),inactive
18,c1ccc(-c2nn[nH]n2)cc1,inactive
19,CC(C)CCOC(=O)c1ccccc1,inactive
20,CCCCCCCCCCCCCCCCCC#N,inactive
